From PubChem BioAssay (NCATS) come the findings set out here.

The target of this test is Calcium and integrin-binding protein 1 (Homo sapiens) (UniProt Q99828). Nature of the test: Primary qHTS for Identification of Calcium Integrin Binding Protein 1 (CIB1) Competitor (AID 1508620). Note: top concentration of the series differs between compounds. In a few lines:
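Fluorescence polarization competition: GST-tagged CIB1 (1 uM final) preincubated with compound 15 min at room temperature, then FITC-labelled alphaIIb peptide (100 nM final) added. After 15 min at room temperature, polarization read at Ex 480/Em 540.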
In general terms: Quantitative high-throughput screening tests each substance at several concentrations.

Results filed as inconclusive are left out. Entries that show only a call come without a potency. The source made the active and inactive calls. Calls come from the whole dose curve; as a rule, active = well fitted inhibition curve with a large enough effect; inconclusive = small, poorly fitted or top-dose-only effect; inactive = flat fitted curve, though single readings scatter.

Calcium and integrin-binding protein 1 (Homo sapiens), sequence (Q99828 whole entry, looked up): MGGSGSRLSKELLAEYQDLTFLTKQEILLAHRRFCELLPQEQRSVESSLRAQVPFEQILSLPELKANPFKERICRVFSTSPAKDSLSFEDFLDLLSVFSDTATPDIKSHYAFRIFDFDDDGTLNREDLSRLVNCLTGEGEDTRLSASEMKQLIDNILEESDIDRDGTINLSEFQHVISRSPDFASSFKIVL

Regarding `O=S1(=O)N=C(Oc2cccc3ccccc23)c2ccccc21`, the Potency result is “inactive”.
As for `Fc1cc(Nc2nc(-c3ccncc3)nc3ccccc23)ccc1-c1cccnc1`, the Potency entry was “inactive”.
The value for `Cc1cccc(-n2cnc3cc(C(=O)N4CCCCCC4)ccc32)c1` was “inactive”.
Regarding `O=C(OCC#CCSc1nnc(-c2cccc3ccccc23)o1)c1csc2ccccc12`, the Potency entry is “inactive”.
The value for `O=C1CCCC2=C1C(c1cccnc1Cl)N=C(Nc1nc3ccccc3o1)N2` (configuration not stated) was “inactive”; that for `Cc1cc(C)nc(/N=C(\NC#N)N2CCN(c3cccc(C(F)(F)F)c3)CC2)c1` was “inactive”; that for `Cc1ccc(-c2nn(CC(=O)N(C)C(C)c3ccco3)c(=O)cc2C)cc1` (configuration not stated) was “inactive”.
The result for `Cc1ccc(OCCn2c(CCNC(=O)c3ccccc3Br)nc3ccccc32)cc1` reads “inactive”; that for `Cc1cc(N2C(=O)c3ccccc3C2=O)no1`, “inactive”; that for `FC(F)(F)c1ccccc1-c1nc(NCc2ccc(-c3cccc(Cl)c3)cc2)c2ccccc2n1`, “inactive”.
As to `Cc1cc(NC(=O)Nc2nnc(-c3ccncc3)s2)ccc1F`, the Potency entry was “inactive”.
Turning to `O=S(=O)(NCCCCCCNS(=O)(=O)c1c(F)cccc1F)c1ccc2c(c1)OCCO2`, the Potency result is “inactive”.
The value for `O=C(Nc1ccc(-c2nc3ccccc3[nH]2)cc1)c1ccc(Oc2ccccc2)cc1` was “inactive”; that for `Cc1ccc(OCCn2c(CCNC(=O)NC3CCCCC3)nc3ccccc32)cc1` was “inactive”.
For `Cc1ccc(NS(=O)(=O)c2cccc(F)c2)cc1C`, the Potency entry was “inactive”.
As to `O=C(CNC(=O)c1ccccc1)OC(C(=O)Nc1cc([N+](=O)[O-])ccc1F)c1ccccc1` (configuration not stated), the Potency entry was “inactive”.
For the compound `COc1ccccc1NC(=O)C(OC(=O)CNC(=O)c1ccccc1)c1ccccc1` (configuration not stated), the Potency result was “inactive”.
In the case of `CC(=O)Nc1sc2cnccc2c1-c1nc2ccccc2s1`, the Potency entry was “inactive”.
With `Cc1c(P(=S)(c2ccccc2)c2ccccc2)c2ccccc2n1CCc1ccccc1`, the Potency result is “inactive”.
In the case of `COc1ccc(C2Nc3ccccc3C(=O)N2Cc2ccccc2)cc1COc1cccc(Cl)c1` (configuration not stated), the Potency entry was “inactive”.
With `COc1ccccc1C1=Nn2c(nnc2-c2ccccc2O)SC1`, the Potency result was “inactive”.
The value for `CC(=O)Nc1sc2c(c1-c1ccc(C(N)=O)cc1)CCNC2` was “inactive”.
As to `COc1ccc(NC(=O)CN(C)C(=O)c2cc3c(s2)CCC3)cc1`, the Potency entry is “inactive”.
Regarding `O=S(=O)(NCCNc1nc(-c2ccco2)nc2ccccc12)c1ccccc1`, the Potency result was “inactive”.
Turning to `CCOc1cccc(-c2cc(-c3n[nH]c(=S)n3CC)c3ccccc3n2)c1`, the Potency entry was “inactive”.
For the compound `O=C(C1CCN(c2nc(-c3ccc(Br)cc3)cs2)CC1)N1CCNCC1`, the Potency result was “inactive”.
In the case of `COc1ccc2nc(-c3cccc(F)c3)sc2c1`, the Potency entry is “inactive”.
`NC(=O)C1CCN(c2ncc(-c3ccc(Br)cc3)s2)CC1`: the Potency result was “inactive”.
For the compound `N#Cc1c(-c2ccc(C(=O)c3ccc(O)cc3)cc2)no[n+]1[O-]`, the Potency entry is “inactive”.
`Cc1ccnc(NC(=S)N2CCN(c3cccc(Cl)c3Cl)CC2)c1`: the Potency result is “inactive”.
`COc1cc(OC)cc(C2=Nn3c(nnc3-c3cccc(OC)c3)SC2)c1`: the Potency result is “inactive”.
`O=C(O)c1ccc2c(c1)C(=O)N([C@H](Cc1ccc3ccccc3c1)C(=O)O)C2=O`: the Potency entry is “inactive”.
`COC(=O)c1ccc(O)c2ncc(N(C)C)cc12`: the Potency entry was “inactive”.
The value for `Cc1cc(C)nc(NC(=S)N2CCN(c3cccc4ccccc34)CC2)c1` was “inactive”.
As for `O=C(Nc1ccc(-c2nc3ccccc3[nH]2)cc1)c1ccc2cc[nH]c2c1`, the Potency result was “inactive”.
On to `Clc1cccc(-c2nc(-c3ccc(-c4nn[nH]n4)cc3)no2)c1`, for which the Potency entry is “inactive”.
For `Nc1nc(NCc2ccc(-c3ccnc(C(F)(F)F)c3)cc2)c2ccccc2n1`, the Potency result was “inactive”.
On to `Cc1cc(C)nc(NC(=S)N2CCN(c3ccc(Cl)nn3)CC2)c1`, for which the Potency result was “inactive”.
As to `COc1ccc(C2c3c(nc(CCCc4ccccc4)[nH]c3=O)Oc3ccc4ccccc4c32)cc1OC` (configuration not stated), the Potency result is “inactive”.
The result for `Cc1c(P(=S)(c2ccccc2)c2ccccc2)[n+]2ccccc2n1CCCCc1ccccc1` reads “inactive”; that for `CCOC(=O)CCCC(=O)Nc1ncnc2c1C(c1ccccc1)c1c(ccc3ccccc13)O2` (configuration not stated), “inactive”.
As to `Cc1cc(NS(=O)(=O)c2ccc(NC(=O)Cc3ccc(C)c(C)c3)cc2)no1`, the Potency entry is “inactive”.
Take `Cc1ccc(OCCn2c(CCNC(=O)Cc3ccc(F)cc3F)nc3ccccc32)cc1`: the Potency entry was “inactive”.
Consider `CC(C)(C)Nc1nc(C#N)nc(Nc2ccccc2)n1`, for which the Potency result is “inactive”.
On to `COc1cccc(Nc2ccc(N3CCN(C(C)=O)CC3)cc2)c1OC`, for which the Potency entry is “inactive”.
For the compound `COc1cccc(NS(=O)(=O)c2ccc3c(c2)CCC(=O)N3)c1`, the Potency result was “inactive”.
Turning to `N#Cc1nc(Nc2cccc(F)c2)nc(NC2CCCC2)n1`, the Potency entry was “inactive”.
Regarding `O=[S+]([O-])(c1ccc2c(c1)OCCO2)N1CCN([S+](=O)([O-])c2c(F)cc(Br)cc2F)CC1`, the Potency entry was “inactive”.
In the case of `Cc1cc(C)nc(NC(=S)N2CCN(c3cccc(S(C)(=O)=O)c3)CC2)c1`, the Potency result was “inactive”.
With `COc1ccccc1C1=Nn2c(nnc2-c2cccc(OC)c2OC)SC1`, the Potency result was “inactive”.
Turning to `O=[S+]([O-])(Nc1ccc(-c2nc3ccccc3[nH]2)cc1)c1ccc2c(c1)OCO2`, the Potency entry is “inactive”.
Turning to `Cc1ccccc1C(=O)N1CCc2cc(-c3ccnc(NC(=O)Cc4ccccc4)n3)ccc21`, the Potency entry is “inactive”.
For the compound `COc1ccc(C(=O)Oc2ccc(-c3nc4ccccc4[nH]3)cc2)cc1OC`, the Potency result was “inactive”.
With `O=C1Cc2cc(S(=O)(=O)N3CCN(c4ccc([N+](=O)[O-])cc4)CC3)ccc2N1`, the Potency entry was “inactive”.
Take `NC(=O)C1CCN(c2nc(-c3ccc(N)cc3)cs2)CC1`: the Potency entry is “inactive”.
Consider `CCOC(=O)c1ccc(-c2ccc3ncnc(NCCc4cnc[nH]4)c3c2)o1`, for which the Potency result was “inactive”.
For `NC(=O)C1CCN(c2cc(-c3ccc4c(c3)OCCCO4)ncn2)CC1`, the Potency result is “inactive”.
In the case of `O=C(Nc1ncc(Cc2ccc(C(F)(F)F)cc2)s1)c1cccc(-c2ccccc2)c1`, the Potency entry is “inactive”.
With `Cn1nnnc1Sc1ncnc2scc(-c3ccc(Cl)cc3)c12`, the Potency entry was “inactive”.
The value for `O=S(=O)(c1ccc2c(c1)OCCO2)C1CCC(O)CC1` (configuration not stated) was “inactive”; that for `Cn1nnnc1Sc1ncnc2scc(-c3ccc(C#N)cc3)c12` was “inactive”; that for `O=C1Nc2ccccc2/C1=C\c1cc(F)c(O)c(F)c1` was “inactive”.
Regarding `CC(C)(C)OC(=O)NCCOCCOCCOc1ccc(-c2no[n+]([O-])c2C#N)cc1`, the Potency result was “inactive”.
The result for `O=C(Nc1ccc(-c2nc3ccccc3[nH]2)cc1)c1ccc2c(c1)OCCO2` reads “inactive”; that for `Cc1cc(C(=O)Nc2ccc(NC(=O)Cc3ccc(Cl)c(Cl)c3)cc2)no1`, “inactive”; that for `O=C(Nc1ccc2ccccc2c1)Nc1nnc(-c2ccc(O)cc2)s1`, “inactive”.
Regarding `FC(F)(F)c1cccc(-c2ccc(CNc3nc(-c4ccccc4C(F)(F)F)nc4ccccc34)cc2)c1`, the Potency result was “inactive”.
Take `c1nc(NCCc2cnc[nH]2)c2cc(-c3ccoc3)ccc2n1`: the Potency entry is “inactive”.
Turning to `COc1cccc(Cn2ncc3c4sc(C)cc4n(C)c3c2=O)c1`, the Potency result was “inactive”.
Take `Cc1ccc(OCCn2c(CCNC(=O)CCc3ccc(N)cc3)nc3ccccc32)cc1`: the Potency result is “inactive”.
`COc1ccc(Nc2nc(-c3ccncc3)nc3ccccc23)cc1F`: the Potency result was “inactive”.
For the compound `CC(=O)c1c(C)[nH]c(C(=O)Nc2ccc(OCCCN(C)C)c(S(=O)(=O)Nc3ccc(Br)cc3)c2)c1C`, the Potency entry is “inactive”.
As to `Cc1ccc(NC(=O)CN2C(=O)N/C(=C\c3ccco3)C2=O)cc1`, the Potency entry is “inactive”.
The result for `COc1ccc(C2c3c(ncn(CCN4CCOCC4)c3=N)Oc3ccc4ccccc4c32)cc1OC` (configuration not stated) reads “inactive”; that for `Cn1nnnc1Sc1ncnc2scc(-c3ccccc3C#N)c12`, “inactive”.
As for `O=C(c1c(F)cccc1F)N1CCN(S(=O)(=O)c2ccc3c(c2)OCCO3)CC1`, the Potency result is “inactive”.
The value for `Fc1cc(F)cc(Nc2nc(NC3CCCC3)nc(C3CO3)n2)c1` (configuration not stated) was “inactive”; that for `COc1ccc(OC)c(-c2nnc3n2N=C(c2c(OC)cccc2OC)CS3)c1` was “inactive”; that for `Fc1ccc(-c2nc(-c3ccncc3)nc3ccccc23)cc1F` was “inactive”.
Take `Cc1cccc(C(=O)NCC(=O)OC(C(=O)Nc2cc(C(F)(F)F)ccc2Cl)c2ccccc2)c1` (configuration not stated): the Potency result was “inactive”.
On to `COc1ccc(C2Nc3ccccc3C(=O)N2C2CCCC2)cc1COc1ccc(NC(C)=O)cc1` (configuration not stated), for which the Potency entry is “inactive”.
In the case of `COc1cc2c(s1)c1cnn(Cc3ccccc3F)c(=O)c1n2C`, the Potency result is “inactive”.
Regarding `O=C1CCCC2=C1C(c1cccc(F)c1)N=C(Nc1nc3ccccc3o1)N2` (configuration not stated), the Potency entry was “inactive”.
Take `Nc1cccc(S(=O)(=O)N2CCN(S(=O)(=O)c3c(F)cccc3F)CC2)c1`: the Potency entry is “inactive”.
The result for `Cc1cc2c(s1)c1cnn(Cc3cccc([N+](=O)[O-])c3)c(=O)c1n2C` reads “inactive”; that for `S=C(Nc1cc(Cl)ccn1)N1CCN(c2ccc(Cl)c(Cl)c2)CC1`, “inactive”.
Take `COc1ccc(C2Nc3ccccc3C(=O)N2Cc2ccc(-c3ccccc3)cc2)cc1COc1ccc(NC(C)=O)cc1` (configuration not stated): the Potency result was “inactive”.
In the case of `C#CCOc1cccc(-c2nnc3n2N=C(c2ccc(OC)c(OCC(C)=O)c2)CS3)c1`, the Potency entry is “inactive”.
As to `CCOC(=O)c1ccc(-c2ccc3ncnc(NCc4ncc[nH]4)c3c2)o1`, the Potency result was “inactive”.
As for `Cc1cc(C)nc(NC(=S)N2CCN(c3nncs3)CC2)c1`, the Potency entry was “inactive”.
Take `CNc1cc2c(cc1S(=O)(=O)Nc1ccc(C)c(C)c1)CCC(=O)N2`: the Potency result is “inactive”.
In the case of `O=C1c2ccccc2C(=O)N1c1cc(=O)c2ccccc2[nH]1`, the Potency entry is “inactive”.
